Screening data: PubChem, National Center for Advancing Translational Sciences (NCATS)
This is a sample that favours compounds with a hit; in the whole collection about 3.4% have one here.
Sm TGR inh – qHTS Assay for the Inhibitors of Schistosoma Mansoni Peroxiredoxins | Schistosoma mansoni thioredoxin glutathione reductase (TGR), Q962Y6 | purified TGR, DTNB reduction, TNB absorbance 405 nm | Potency, µM (titrated, usually from 114 µM), without a hit: top-dose activity change, negative = inhibition, usual class: inhibitors | 360,000 tested, 3% active | AID 485364, 2010; also: nearly all actives have a fitted effect of over 60% in size
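First, TGR (20 nM dispensed) and NADPH were mixed with compound. Second, a 15 min room-temperature incubation followed. Third, further NADPH and then DTNB were added to start the reaction. Finally, TNB absorbance was monitored kinetically.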
FBPA Giardia inh – qHTS Assay for Inhibitors of Fructose-1,6-bisphosphate Aldolase from Giardia Lamblia. 290,000 tested, 0.71% active. Potency, µM (highest dose often 59.6 µM), inactives show at the top dose activity, negative = inhibition, hits mostly inhibitors. purified Giardia FBPA. AID 2451, 2010; also: nearly all actives have a fitted effect of over 55% in size
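40 nM FBPA preincubated 10 min at RT with compound (up to 57.5 uM final), then substrate plus GAPDH/TPI/NAD/arsenate coupling and diaphorase/resazurin added. Fluorescence read after 20 min at RT, 525/598 nm.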
AmpC inh detg – qHTS Inhibitors of AmpC Beta-Lactamase (assay with detergent); P00811; AID 485294, 2010; AmpC hydrolysis of nitrocefin, absorbance 480 nm, 0.01% Triton; 370,000 tested, 0.041% active; Potency, µM (titrated, usually from 114 µM), inactives show at the top dose activity change, negative = inhibition, usual class: inhibitors;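 also: 0% = no-compound wells and -100% = no-enzyme wells; nearly all actives have a fitted effect of over 25% in size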
Target sequence (P00811 whole entry, looked up): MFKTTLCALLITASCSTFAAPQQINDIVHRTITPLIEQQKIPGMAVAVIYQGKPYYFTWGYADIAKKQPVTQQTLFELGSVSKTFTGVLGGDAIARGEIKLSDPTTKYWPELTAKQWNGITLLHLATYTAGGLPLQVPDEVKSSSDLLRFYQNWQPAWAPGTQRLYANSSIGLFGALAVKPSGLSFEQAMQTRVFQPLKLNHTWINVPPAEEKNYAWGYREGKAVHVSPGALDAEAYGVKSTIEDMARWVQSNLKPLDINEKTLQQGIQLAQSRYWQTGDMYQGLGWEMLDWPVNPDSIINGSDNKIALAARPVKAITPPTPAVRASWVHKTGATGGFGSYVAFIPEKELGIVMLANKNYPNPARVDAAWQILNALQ
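20 mM phosphate pH 7.0 + 0.01% (detergent screen) or 0.0001% Triton X-100; 5.3 nM AmpC reagent; cpd preinc 15 min RT; nitrocefin (800 uM stock) to start; A480 q20 s × 4 min; Activity was normalised to no-enzyme and no-compound control wells.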
AmpC no deterg – qHTS Inhibitors of AmpC Beta-Lactamase (assay without detergent); AmpC nitrocefin hydrolysis, absorbance 480 nm, 0.0001% Triton; Potency, µM (top dose mostly 57.1 µM), without a hit: top-dose activity change, negative = inhibition, most hits filed as inhibitors; 330,000 tested, 0.52% active; AID 485341, 2010;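 also: plate controls were no compound for no effect and no enzyme for full effect; nearly all actives have a fitted effect of over 20% in size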
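AmpC (5.3 nM in the dispensed reagent) in 20 mM phosphate pH 7.0 with 0.01% (detergent screen) or 0.0001% Triton X-100 was preincubated with compounds for 15 min at room temperature. Nitrocefin was then added from an 800 uM solution, and hydrolysis was followed at 480 nm.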
RE007 growth inh – qHTS Assay for Inhibitors of the HIV-1 protein Vpr | S. pombe RE007 Vpr strain, BacTiter-Glo ATP luminescence, 24 h | Potency, µM (doses to about 92.2 µM), for the others: at the highest dose activity change, negative = less growth, usual class: inhibitors | 360,000 tested, 0.21% active | AID 651644, 2012; active = well fitted falling curve with a large enough effect; inconclusive = small, poorly fitted or top-dose-only effect; inactive = no such curve, though single readings can be large or run the other way; also: nearly all actives have a fitted effect of over 50% in size
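Fission yeast RE007 carrying one integrated HIV-1 vpr copy, seeded at OD 0.01 in PMG+AL medium with 23 nL pinned compound. Grown 24 h at 30 degrees; viability read by BacTiter-Glo luminescence after 5 min.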
* marks the source's active call; other numbers are inactive results; u = inconclusive; x = no result given. Unless noted, calls follow the shape of the dose curve; as a rule, active = well fitted curve in the direction sought with a large enough effect; inconclusive = small, poorly fitted or top-dose-only effect, or another doubt; inactive = no such curve, though single readings can be large; an effect the other way counts as inactive or inconclusive. Unless noted, % is scaled to controls: 0 for no effect and ±100 for the full control effect; potency is read from the fitted curve at half-maximal effect.

SMILES	Sm TGR inh	FBPA Giardia inh	AmpC inh detg	AmpC no deterg	RE007 growth inh
COc1ccc(OC)c(NC(=O)CC2C(=O)NCCN2C(=O)Nc2cccc(Cl)c2)c1 (stereo not given)	-1%	-4%	2%	106%	-5%
CC(=O)[C@@H]1[C@@H](C(=O)c2ccc(F)cc2)[C@]2(C(=O)Nc3ccccc32)[C@H]2C=Cc3cc(F)ccc3N12	50µM*	-17%	u	45%	0%
COc1ccc(CNC(=O)Cn2cc3c(n2)CCCCC3)cc1	4%	0%	-4%	7.1µM*	-12%
O=C(Cn1nc(C(=O)O)c2ccccc2c1=O)Nc1cc(S(=O)(=O)N2CCOCC2)ccc1Cl	x	x	x	1%	0%
Cc1nnc(SCc2cc(=O)n3cccc(C)c3n2)s1	-1%	x	4%	x	x
O=P(C1=C(N2CCOCC2)/C(=C\c2ccccc2)CC1)(N1CCOCC1)N1CCOCC1	45µM*	11%	-9%	147%	11%
O=C1CC(N2CCC(O)(c3ccc(Br)cc3)CC2)C(=O)N1c1ccc(Cl)cc1 (stereo not given)	-26%	-2%	u	24%	10µM*
c1ccc2nc3c(nc2c1)CCc1nonc1-3	6%	-4%	-3%	-16%	-17%
O=C(Nn1c(-c2ccccc2)nc2ccccc2c1=O)c1ccco1	-21%	8%	0%	-12%	4%
C/C(CC(=O)Nc1ccc(N(C)C)cc1)=N\NC(=O)c1cnccn1	35µM*	-29%	u	15%	x
C/C(=C\C(=S)Nc1ccccc1)Nc1ccc2ccccc2c1	-16%	2µM*	u	-14%	u
COc1cc(-c2nc3sccn3c2Nc2cccc(C)c2)ccc1O	-2%	x	-9%	x	x
Cc1ccc(-n2nc3c(=O)n(CCCC(=O)NCCN4CCN(C)CC4)nc(C)c3c2C)cc1	0%	x	-6%	55%	-9%
Cc1cc(C)cc(N(C(=O)c2csnn2)C(C(=O)NC2CCCCC2)c2ccccn2)c1 (stereo not given)	1%	-7%	-1%	44%	-10%
O=C(CSCc1ccccc1Cl)NN=C1CCCCCC1	4%	-3%	4%	0.22µM*	-4%
CCC(C)NC(=O)C1(O)c2ccccc2NC(=O)N1c1ccc(C)c(C)c1 (stereo not given)	0%	-4%	-4%	-13%	2%
O=C(O)CN1C(=O)/C(=C\c2cc(Br)ccc2OCc2ccccc2Cl)SC1=S	u	2%	u	-41%	5%
Cc1cc(C)c(S(=O)(=O)/N=C2\C=C(NS(=O)(=O)c3ccccc3)C(=O)c3ccccc32)c(C)c1	-3%	u	-2%	-53%	3%
C=CCN1C(=O)/C(=C/c2cccs2)C(=O)NC1=S	10µM*	-26%	-5%	-31%	u
O=C1c2cccc(-c3ccc(C(F)(F)F)cc3)c2C2CCCCN12 (stereo not given)	x	x	x	x	14%
Nc1c(C(=O)NCc2ccco2)c2nc3ccccc3nc2n1CCc1ccccc1F	25µM*	u	3%	21%	0%
COc1ccc(-c2nc3ccccc3o2)cc1NC(=O)c1ccc(-c2ccc(Br)cc2)o1	-25%	x	13%	x	x
O=C(CSc1cn(Cc2ccccc2)c2ccccc12)N1CCOCC1	0%	-3%	u	45µM*	-7%
Cn1cnc([N+](=O)[O-])c1S(=O)(=O)c1ccc(Cl)cc1	0.1µM*	0%	u	-48%	u
Cc1cc(C(=O)CSc2nnnn2-c2ccccc2)c(C)n1-c1ccc2c(c1)OCO2	-18%	-10%	4%	-42%	11%
C/C(=N\Nc1nc(-c2ccccc2)cs1)c1cccs1	-19%	-3%	-20%	-30%	-4%
CCN(C(=S)Nc1cccnc1)c1ccccc1	25µM*	-8%	2%	-19%	-2%
